Measured values reported in PubChem BioAssay (NCI).
This is part of a sample that, as a whole, favours compounds with a hit. Of some 83,000 tested, about 20% had one in any assay.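 Single-concentration screen, 48 h exposure, 96-well plates. Endpoint: percent growth. Below 10 = active.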 Active and inactive are the calls of the source.

Test system: SK-MEL-28 melanoma
Test: NCI-60 one-dose screen, 48 h (100 = growth as untreated, 0 = no growth, -100 = all killed)
Conditions: 10 µM
Experimental: Growth inhibition of the SK-MEL-28 human tumor cell line is measured as a screen for anti-cancer activity. Cells are grown in 96 well plates and exposed to the test compound for 48 hours. Compounds are tested at a single concentration, which is 10^-5 M for most compounds. The reported endpoint is percent growth (GI% or GIPRCNT), where numbers from 0 - 100% represent growth inhibition, and numbers from -100% - 0 represent cell death. For example, a value of 40 represents 60% growth inhibition. A value of 0 means no net growth occurred over the course of the experiment. A value of -40 indicates 40% of cells at the beginning of the experiment died by the end of the experiment. A value of -100 means all cells are dead at the end of the experiment.
NCI-60 Human Tumor Cell Lines Screen was performed using the standard one-dose NCI protocol, which is described in more detail at https://dtp.cancer.gov/discovery_development/nci-60/default.htm.
Compounds with GIPRCNT values below 10 were considered active. Activity score was based on GIPRCNT using the following formula: […]
Score is 0 for GIPRCNT values of 100 or above, 50 for GIPRCNT values of 0, and 100 for GIPRCNT values of -100.

Compound	growth
O=C1/C=C/[C@@H](O)[C@@H]2C[C@@H](O)C[C@H]2/C=C/CCC[C@@H](C(F)(F)F)O1	61.8% (inactive)
COc1cc2c(cc1OC)C(C(CCCCCC(CCC(C)C)C1NCCc3cc(OC)c(OC)cc31)CCC(C)C)NCC2 (stereo not given)	-100% (active)
Nc1cc(-c2ccc(Cl)cc2)nn1-c1nc2ccccc2nc1Cc1ccccc1	92.9% (inactive)
CN(C)CCOc1ccc(-c2nc3sccn3c2-c2ccnc(S(C)(=O)=O)n2)cc1	110% (inactive)
NS(=O)(=O)Oc1ccc2c(ccn2C(=O)C23CC4CC(CC(C4)C2)C3)c1	101% (inactive)
Cc1ccc2nc(Cl)c(-c3nc4ccccc4o3)cc2c1	104% (inactive)
S=C(SSC(=S)N(c1ccccc1)c1ccccc1)N(c1ccccc1)c1ccccc1	111% (inactive)
CCCN(CCC)C(=O)[C@H](CC)[C@@H]1CC[C@@H](C)[C@@H]([C@H](C)[C@@H](O)[C@@H](C)C(=O)[C@H](CC)C2O[C@]3(C=C[C@@H](O)[C@]4(CC[C@@](C)([C@H]5CC[C@](O)(CC)[C@H](C)O5)O4)O3)[C@H](C)C[C@@H]2C)O1 (stereo not given in full)	24.2% (inactive)
C/C(=C/CCC(C)[C@@H]1CC[C@]2(C)C3=C(CC[C@@]12C)[C@@]1(C)CCC(=O)C(C)(C)[C@@H]1CC3)C(=O)O (stereo not given in full)	-83.9% (active)
COc1ccc(-c2nn(-c3cccc(Cl)c3)cc2-c2nc(N)[nH]c(=O)c2C#N)cc1	90.4% (inactive)
c1ccc2c(c1)Cc1ccccc1N2CCN1CCCCC1	110% (inactive)
NC1=NC(c2ccccc2)C2=C(N1)/C(=C/c1ccccc1)CCC2 (stereo not given)	102% (inactive)
CNC(=O)c1cn2c3c(c(N4CCN(C)CC4)c(F)cc3c1=O)OC[C@@H]2C	108% (inactive)
O=C(NCCNC(=O)c1ccc(F)cc1)Nc1ccc(-n2cc(-c3ccncc3)c(-c3ccc(Cl)c(O)c3)n2)cc1	18.4% (inactive)
CCN1CCN(CCC(=O)Nc2cccc(-n3cc(-c4ccncc4)c(-c4ccc(Cl)c(OC)c4)n3)c2)CC1	-52.3% (active)
CC(C)c1ccc(C(C)C(=O)N(CC2=C(C(C)c3ccccn3)c3ccccc3C2)C(C)C)cc1 (stereo not given)	79.7% (inactive)
COc1ccc(-c2nn(-c3cccc(Cl)c3)cc2-c2c(C#N)c(N)n(N)c(=O)c2C#N)cc1	91.6% (inactive)
CSc1nc(S(C)(=O)=O)nc2[nH]c(=O)[nH]c12	126% (inactive)
COc1ccc(-c2cc(-c3ccc(Cl)cc3)nc(SCCCC(=O)NO)n2)cc1OC	20.5% (inactive)
O=C(Nc1ccc(OCc2nnc(-c3ccc(Cl)cc3)o2)c(F)c1)Nc1ccc(Cl)c(C(F)(F)F)c1	20.2% (inactive)

Compound	growth
O=[N+]([O-])c1cc(Cl)cc(Cl)c1O	102% (inactive)
COc1ccc(C(=O)CSc2nc(-c3cc(OC)ccc3OC)cc(-c3ccc(OC)cc3)c2C#N)cc1	101% (inactive)
CC(=O)O[C@@]12CO[C@@H]1C[C@H](O)[C@@]1(C)C(=O)[C@H](O)C3=C(C)[C@@H](OC(=O)[C@H](O)[C@@H](NC(=O)OC(C)(C)C)c4ccccc4)C[C@@](O)([C@@H](OC(=O)c4ccccc4)C12)C3(C)C (stereo not given in full)	77.9% (inactive)
CCN(CC)CCOc1cccc2c1C(=O)c1ccccc1C2=O	111% (inactive)
Nc1ccc(/C=N/Nc2ccnc3c(O)cccc23)c2cccnc12	90.9% (inactive)
Cc1cc(CC(C)CC(C)(C)C)n(O)c(=O)c1 (stereo not given) (tested in a mixture with another compound)	25.1% (inactive)
C=C(NC(=O)C(=C)NC(=O)c1csc(C2=NC3c4csc(n4)C4NC(=O)c5csc(n5)C(C(C)(O)C(C)O)NC(=O)C5CSC(=N5)C(=CC)NC(=O)C(C(C)O)NC(=O)c5csc(n5)C3(CC2)NC(=O)C(C)NC(=O)C(=C)NC(=O)C(C)NC(=O)C(C(C)CC)NC2C=Cc3c(C(C)O)cc(nc3C2O)C(=O)OC4C)n1)C(N)=O (stereo not given)	-34.5% (active)
Nc1ccc(CC[C@H]2CCC/C=C/[C@@H]3C[C@H](O)C[C@H]3[C@H](O)/C=C/C(=O)O2)cc1	5.16% (active)
N#CC1=CC2CN(Cc3ccccc3)C1C1C(=O)N(c3ccccc3)C(=O)C21 (stereo not given)	102% (inactive)
Oc1cccc(-c2nc3sccn3c2-c2ccncn2)c1	33.9% (inactive)
C[C@@H](C[C@H](CCO)c1ccccc1)c1ccc2ccccc2c1	-79.3% (active)
CNC(=O)c1cc(Oc2ccc3c(c2)sc2nc(-c4ccc(NC(=O)Nc5ccc(Cl)c(C(F)(F)F)c5)cc4)cn23)ccn1	88.4% (inactive)
COCCn1cc(-c2nc(-c3cccnc3)cs2)c2cc(F)ccc21	97.2% (inactive)
CN(C)c1nc(N)c2nccnc2n1	118% (inactive)
CC(C)(C)c1ccc(S(=O)(=O)N[C@H]2CC[C@H]3[C@@H]4CCc5cc(O)ccc5[C@H]4CC[C@]23C)cc1	79.1% (inactive)
CN(C)CCCOc1ccccc1NC1=C(Cl)C(=O)C(Nc2ccccc2OCCCN(C)C)=C(Cl)C1=O	14.1% (inactive)
C(=N\Nc1ncnc2sc3c(c12)CCNC3)/c1cccc2ccccc12	103% (inactive)
CCOc1ccccc1/C=N\N=C\c1ccccc1O	112% (inactive)
COc1cc2c3c(n(C4CCNCC4)c(=O)c2cc1OC)-c1cc2c(cc1C3=O)OCO2	-5.66% (active)
COc1cc(-c2csc(NC(=O)Nc3ccc(Cl)c(C(F)(F)F)c3)n2)cc(OC)c1OC	15.3% (inactive)
